Test results reported in PubChem BioAssay (NCATS).
Results filed as inconclusive are left out. Calls of active or inactive are those of the source. Calls come from the whole dose curve; as a rule, active = well fitted cell-killing curve with a large enough effect; inconclusive = small, poorly fitted or top-dose-only effect, or effect the other way; inactive = flat fitted curve, though single readings scatter.

Legend:
Experiment in all cases: Primary qHTS to identify gynecologic anti-cancer compounds using libraries of approved drugs and bioactive compounds (AID 1345084); note: nearly all actives have a fitted effect of over 55% in size
C33A = conditions: Gynecologic cancer cell panel viability, ATPlite luminescence, 48 h; series mostly up to 57.5 µM
In short: (§1)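 Cells, 1,000 per well, plated 16 h, then exposed 48 h at 37 C to compounds. Viability by ATPlite luminescence after 15 min at room temperature.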

CAOV3 = conditions: Gynecologic cancer cell panel viability, ATPlite luminescence, 48 h; series mostly up to 57.5 µM
In short: as §1

CASKI = conditions: Gynecologic cancer cell panel viability, ATPlite luminescence, 48 h; series mostly up to 57.5 µM
In short: as §1

Es-2 = conditions: Gynecologic cancer cell panel viability, ATPlite luminescence, 48 h; series mostly up to 57.5 µM
In short: as §1

HeLa = conditions: Gynecologic cancer cell panel viability, ATPlite luminescence, 48 h; series mostly up to 57.5 µM
In short: as §1

Hek293T = conditions: Gynecologic cancer cell panel viability, ATPlite luminescence, 48 h, control line for the selectivity index; series mostly up to 57.5 µM
In short: as §1

JEG-3 = conditions: Gynecologic cancer cell panel viability, ATPlite luminescence, 48 h; series mostly up to 57.5 µM
In short: as §1

OV90 = conditions: Gynecologic cancer cell panel viability, ATPlite luminescence, 48 h; series mostly up to 57.5 µM
In short: as §1

PA-1 = conditions: Gynecologic cancer cell panel viability, ATPlite luminescence, 48 h; series mostly up to 57.5 µM
In short: as §1

SKOV3 = conditions: Gynecologic cancer cell panel viability, ATPlite luminescence, 48 h; series mostly up to 57.5 µM
In short: as §1

Tov-21-G = conditions: Gynecologic cancer cell panel viability, ATPlite luminescence, 48 h; series mostly up to 57.5 µM
In short: as §1

Tov112D = conditions: Gynecologic cancer cell panel viability, ATPlite luminescence, 48 h; series mostly up to 57.5 µM
In short: as §1
% is set by controls: 0 for no effect and ±100 for the full control effect; potency is the fitted concentration of half-maximal effect.

COc1ccc(CCO[C@@H]2O[C@H](CO[C@@H]3OC[C@H](O)[C@H](O)[C@H]3O)[C@@H](O)[C@H](O)[C@H]2O)cc1
inactive: Potency (C33A) | Potency (CAOV3) | Potency (CASKI) | Potency (Es-2) | Potency (HeLa) | Potency (Hek293T) | Potency (JEG-3) | Potency (OV90) | Potency (PA-1) | Potency (SKOV3) | Potency (Tov-21-G) | Potency (Tov112D)

Cc1noc(-c2ccc(-c3ccc(CC(=O)O)cc3)cc2)c1NC(=O)O[C@H](C)c1ccccc1
inactive: Potency (C33A) | Potency (CAOV3) | Potency (CASKI) | Potency (Es-2) | Potency (HeLa) | Potency (Hek293T) | Potency (JEG-3) | Potency (OV90) | Potency (PA-1) | Potency (SKOV3) | Potency (Tov-21-G) | Potency (Tov112D)

Cc1oc2ccccc2c1CNC(=O)NCc1cccs1
inactive: Potency (C33A) | Potency (CAOV3) | Potency (CASKI) | Potency (Es-2) | Potency (HeLa) | Potency (Hek293T) | Potency (JEG-3) | Potency (OV90) | Potency (PA-1) | Potency (SKOV3) | Potency (Tov-21-G) | Potency (Tov112D)

CCCC(=O)C1CCN(c2ncnc3c2CN(C(=O)c2ccc(-c4ccccc4)cc2)CC3)CC1
inactive: Potency (C33A) | Potency (CAOV3) | Potency (CASKI) | Potency (Es-2) | Potency (HeLa) | Potency (Hek293T) | Potency (JEG-3) | Potency (OV90) | Potency (PA-1) | Potency (SKOV3) | Potency (Tov-21-G) | Potency (Tov112D)

COC(=O)C1=CO[C@@H](O[C@@H]2O[C@H](CO)[C@@H](O)[C@H](O)[C@H]2O)[C@H]2[C@@H]1C=C[C@@]21C=C([C@H](C)O)C(=O)O1
inactive: Potency (C33A) | Potency (CAOV3) | Potency (CASKI) | Potency (Es-2) | Potency (HeLa) | Potency (Hek293T) | Potency (JEG-3) | Potency (OV90) | Potency (PA-1) | Potency (SKOV3) | Potency (Tov-21-G) | Potency (Tov112D)

C/C=C(/COC(=O)/C(C)=C/C)C(=O)OC(CC)c1ccc(OC)c(OC)c1 (stereo unspecified)
inactive: Potency (C33A) | Potency (CAOV3) | Potency (CASKI) | Potency (Es-2) | Potency (HeLa) | Potency (Hek293T) | Potency (JEG-3) | Potency (OV90) | Potency (PA-1) | Potency (SKOV3) | Potency (Tov-21-G) | Potency (Tov112D)

CC(=O)O[C@@H]1c2c(C)coc2C(=O)[C@@]23O[C@@H]2CC[C@H](C)[C@@]13C
inactive: Potency (C33A) | Potency (CAOV3) | Potency (CASKI) | Potency (Es-2) | Potency (HeLa) | Potency (Hek293T) | Potency (JEG-3) | Potency (OV90) | Potency (PA-1) | Potency (SKOV3) | Potency (Tov-21-G) | Potency (Tov112D)

Cc1cc(C)cc(C(=O)NOCCCCCC(=O)NO)c1
active: Potency (C33A) 3.98 µM | Potency (CAOV3) 8.91 µM | Potency (CASKI) 7.08 µM | Potency (Es-2) 3.16 µM | Potency (HeLa) 3.16 µM | Potency (Hek293T) 3.55 µM | Potency (JEG-3) 3.16 µM | Potency (OV90) 3.98 µM | Potency (PA-1) 0.891 µM | Potency (SKOV3) 3.16 µM | Potency (Tov-21-G) 8.91 µM | Potency (Tov112D) 3.55 µM

COc1ccc(-c2c(-c3cc(C(=O)O)ccn3)ncn2C)cc1
inactive: Potency (C33A) | Potency (CAOV3) | Potency (CASKI) | Potency (Es-2) | Potency (HeLa) | Potency (Hek293T) | Potency (JEG-3) | Potency (OV90) | Potency (PA-1) | Potency (SKOV3) | Potency (Tov-21-G) | Potency (Tov112D)

COc1cc(O)cc(C)c1C(=O)OC1C(CO)OC(OC2C(O)C(O)C(O)C(O)C2O)C(O)C1O (stereo unspecified)
inactive: Potency (C33A) | Potency (CAOV3) | Potency (CASKI) | Potency (Es-2) | Potency (HeLa) | Potency (Hek293T) | Potency (JEG-3) | Potency (OV90) | Potency (PA-1) | Potency (SKOV3) | Potency (Tov-21-G) | Potency (Tov112D)

C=CC(C)(O)CC/C=C(\C)C(=O)OC1C(O)C(CO)OC(OC(=O)C23CCC(C)(C)CC2C2=CCC4C5(C)CCC(OC6OC(COC7OCC(OC(C)=O)C(O)C7OC7OC(COC(C)=O)C(O)C(O)C7O)C(O)C(O)C6O)C(C)(C)C5CCC4(C)C2(C)C(O)C3O)C1OC1OCC(OC2OCC(O)C(OC3OCC(O)C(O)C3O)C2O)C(O)C1O (stereo unspecified)
inactive: activity change, negative = cytotoxicity (C33A) 7.05% [at 6.55 µM] | activity change, negative = cytotoxicity (CAOV3) -2.2% [at 6.55 µM] | activity change, negative = cytotoxicity (CASKI) -3.55% [at 6.55 µM] | activity change, negative = cytotoxicity (Es-2) 1.1% [at 6.55 µM] | activity change, negative = cytotoxicity (HeLa) 16.6% [at 6.55 µM] | activity change, negative = cytotoxicity (Hek293T) 1.48% [at 6.55 µM] | activity change, negative = cytotoxicity (JEG-3) -3.21% [at 6.55 µM] | activity change, negative = cytotoxicity (OV90) -14.1% [at 6.55 µM] | activity change, negative = cytotoxicity (PA-1) -0.479% [at 6.55 µM] | activity change, negative = cytotoxicity (SKOV3) 20.9% [at 6.55 µM] | activity change, negative = cytotoxicity (Tov-21-G) 0.14% [at 6.55 µM] | activity change, negative = cytotoxicity (Tov112D) -2.19% [at 6.55 µM]

C[C@@H]1O[C@@H](O[C@H]2[C@H](O[C@H]3CC[C@@]4(C)C(CC[C@]5(C)C4C=C[C@]46OC[C@@]7(CCC(C)(C)C[C@H]74)[C@@H](O)C[C@]65C)[C@]3(C)CO)O[C@H](CO)[C@@H](O)[C@@H]2O[C@@H]2O[C@H](CO)[C@@H](O[C@@H]3O[C@@H](C)[C@H](O)[C@@H](O)[C@H]3O)[C@H](O)[C@H]2O)[C@H](O)[C@H](O)[C@H]1O (stereo partly specified)
inactive: activity change, negative = cytotoxicity (C33A) -24.9% [at 11.6 µM] | activity change, negative = cytotoxicity (CAOV3) -6.89% [at 11.6 µM] | activity change, negative = cytotoxicity (CASKI) -6.58% [at 11.6 µM] | activity change, negative = cytotoxicity (Es-2) -4.56% [at 11.6 µM] | activity change, negative = cytotoxicity (HeLa) -11.4% [at 11.6 µM] | activity change, negative = cytotoxicity (Hek293T) -7.26% [at 11.6 µM] | activity change, negative = cytotoxicity (JEG-3) -0.552% [at 11.6 µM] | activity change, negative = cytotoxicity (OV90) -28.6% [at 11.6 µM] | activity change, negative = cytotoxicity (PA-1) -23.2% [at 11.6 µM] | activity change, negative = cytotoxicity (SKOV3) -29.1% [at 11.6 µM] | activity change, negative = cytotoxicity (Tov-21-G) -25.6% [at 11.6 µM] | activity change, negative = cytotoxicity (Tov112D) -4.43% [at 11.6 µM]

C=C[C@H]1[C@H](O[C@@H]2O[C@H](CO)[C@@H](O)[C@H](O)[C@H]2O)OC=C(C(=O)OC)[C@H]1C[C@@H]1c2cc(O)c(O)cc2CCN1C(C)=O
inactive: Potency (C33A) | Potency (CAOV3) | Potency (CASKI) | Potency (Es-2) | Potency (HeLa) | Potency (Hek293T) | Potency (JEG-3) | Potency (OV90) | Potency (PA-1) | Potency (SKOV3) | Potency (Tov-21-G) | Potency (Tov112D)
